# Results taken from the supplement of paper PMC10338343.
# ± gives the standard deviation.
# Tested on: MILI (PIWIL2) piRISC loaded with piRNA #1 (26 nt)
# Test: pre-steady-state target cleavage rate (min^-1); guide: piRNA #1 5'p-UGAGGUAGUAGGUUGUAUAGUAUCCA; MIWI and MILI are mouse PIWI proteins and EfPiwi is from a freshwater sponge; tags in brackets are library labels; higher = faster piRNA-guided slicing of the target
# Conditions: auxiliary factor: 500 nM mouse GTSF1
# In short: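 In HEPES–potassium acetate buffer at 33 °C, […] transcribed, DNA-blocked target RNA library was mixed with 1 nM active affinity-purified piRISC carrying one synthetic guide, with or without 500 nM GTSF1 partner protein, for 0–8 or 0–960 min. Uncleaved targets were sequenced and normalised to depth and to weakly complementary targets; three trials were pooled and k3 was capped at 0.0001 min^-1. The pre-steady-state cleavage rate followed from a burst-and-steady-state fit.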
# 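Note: 1 nM active piRISC with 0.1 nM target library at 33 °C single turnover.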
row,Sequence,pre-steady-state target cleavage rate
1,GGAGACCUAUGAUAACAAGCUACUACCACA,0.0117 ± 0.0047
2,GGAGACCUAUCUAUUCAACCUACUAGCUCA,0.0826 ± 0.014
3,GGAGACCUAUGUAUACAACCUCCUACCUCA,0.0161 ± 0.0038
4,GGAGACCUAUCUAUACAACCUACUACCCUCA,0.132 ± 0.015
5,GGAGACCUAUGAUUACAACCUACAUCCUCA,0.00278 ± 0.0025
6,GGAGACCAUACUAAACUACCUACUACCUCA,0.142 ± 0.013
7,GGAGACCUAUGAUAAACAACCUACUACCUCA,0.00811 ± 0.0029
8,GGAGACCAUACUAUACAACCUCUACCUCA,0.00997 ± 0.0029
9,GGAGACCUAUCUAUACAACGUUCUACCUCA,0.00394 ± 0.0033
10,GGAGACCUUACUUUACAACCUUCUACCUCA,0.00698 ± 0.0032
11,GGAGACCUAUGAUAUGUUCCUACUACACUCA,< 0.0001
12,GGAGACCUAUGUAUACAAGCUACUACCUGA,0.0868 ± 0.015
13,GGAGACCUAUGAAUACAAGCUUCUACCUCA,0.0038 ± 0.002
14,GGAGACCUAUGAUUACAACCUACUAGCUCA,0.00322 ± 0.0026
15,GGAGACCUUACUAUUCAACGUACUACCUCA,0.0187 ± 0.0035
16,GGAGACCUAUGAAUACAACCGUACUACCUCA,0.00389 ± 0.003
17,GGAGACCUAUCUAUACAACCUAGAUCCUCA,0.0047 ± 0.0021
18,GGAGUGGAUACUAUAGAACCAACUACCUCA,0.00293 ± 0.0022
19,GGAGUGGAUACUUAUCAACCUACUACCUCA,0.149 ± 0.011
20,GGAGACCUAUGUAUACAACCUACUACGUCA,0.0197 ± 0.0037

row,Sequence,pre-steady-state target cleavage rate
1,GGAGACCUAUGAAUACAAGCUACUUCCUCA,0.0166 ± 0.0043
2,GGAGACCUAACUUUACAACCUACUACGUCA,0.0224 ± 0.01
3,GGAGACCUAUGUAUACAAGCUACUACCACA,0.177 ± 0.017
4,GGAGACCUAUGAUAUGUUGCUGACUACCUCA,< 0.0001
5,GGAGACCUAUGUAUACAAGGUACUACCUCA,0.0261 ± 0.0047
6,GGAGACCUAUGUAUAUAACCUACUACCUCA,0.0579 ± 0.0076
7,GGAGACCUAUCAAUACAACCUAGUACCUCA,0.00718 ± 0.0036
8,GGAGACCUAACUAUACAACCUACCUACCUCA,0.0837 ± 0.018
9,GGAGACCAUACUAUACAACCUAUUACCUCA,0.234 ± 0.019
10,GGAGACGAUACUAUAUCAACCUACUACCUCA,0.123 ± 0.013
11,GGAGACCUAUGAUAUGUUCCUACUAACUCA,< 0.0001
12,GGAGACCUAACAUAACAACCUACUACCUCA,0.0321 ± 0.011
13,GGAGUGGAUACUAUAGAACCUAGUACCUCA,0.00269 ± 0.0022
14,GGAGACCAUACAAUACAACCUACUACCACA,0.177 ± 0.022
15,GGAGACCUUACUAUAGCAACCUACUACCUCA,0.127 ± 0.012
16,GGAGACCUAACUAUACUACCUACUACCUGA,0.0917 ± 0.025
17,GGAGACCUAUCUAUACAACUACUACCUCA,0.00292 ± 0.0024
18,GGAGACCUAUGUAUACAAGGAACUACCUCA,0.00296 ± 0.0028
19,GGAGACGAUACUUUACUACCUACUACCUCA,0.179 ± 0.012
